{
  "source": "the supplement of paper PMC8728848",
  "binders": {"B1": {"name": "CV-2L (Chromobacterium violaceum), Q7NX84 (protein)", "chain": "MAQQGVFTLPARINFGVTVLVNSAATQHVEIFVDNEPRAAFSGVGTGDNNLGTKVINSGSGNVRVQITANGRQSDLVSSQLVLANKLNLAVVGSEDGTDMDYNDSIVILNWPLG"}},
  "test_in_all_cases": "glycan array binding signal (z-score within array); higher = stronger binding",
  "conditions_in_all_cases": "glycan notation: IUPAC condensed, linker removed",
  "key": {"Fuc(a1-2)Gal(b1-3)GalNAc": {"biological_target": "Fuc(a1-2)Gal(b1-3)GalNAc", "in_short": "(§1)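 The binding signal is a Z-score computed within each array and averaged over linkers. Arrays of the same protein sequence at different concentrations or buffers were also averaged together. Data originate from 3228 arrays in the Consortium for Functional Glycomics database, kept only where the protein sequence was available.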"}, "Fuc(a1-2)Gal(b1-4)Glc6S": {"biological_target": "Fuc(a1-2)Gal(b1-4)Glc6S", "in_short": "as §1"}, "Fuc(a1-2)Gal(b1-4)GlcNAc": {"biological_target": "Fuc(a1-2)Gal(b1-4)GlcNAc", "in_short": "as §1"}, "[1]": {"biological_target": "Fuc(a1-2)Gal(b1-4)GlcNAc(b1-2)Man(a1-3)[Fuc(a1-2)Gal(b1-4)GlcNAc(b1-2)Man(a1-6)]Man(b1-4)GlcNAc(b1-4)GlcNAc", "in_short": "as §1"}, "[2]": {"biological_target": "Fuc(a1-2)Gal(b1-4)GlcNAc(b1-3)Gal(b1-4)GlcNAc", "in_short": "as §1"}, "[3]": {"biological_target": "Fuc(a1-2)Gal(b1-4)GlcNAc(b1-3)Gal(b1-4)GlcNAc(b1-3)Gal(b1-4)GlcNAc", "in_short": "as §1"}, "[4]": {"biological_target": "Fuc(a1-2)Gal(b1-4)GlcNAc(b1-3)[Fuc(a1-2)Gal(b1-4)GlcNAc(b1-6)]GalNAc", "in_short": "as §1"}, "[5]": {"biological_target": "Fuc(a1-2)Gal(b1-4)GlcNAc6S", "in_short": "as §1"}, "[6]": {"biological_target": "Fuc(a1-2)Gal(b1-4)[Fuc(a1-3)]GlcNAc", "in_short": "as §1"}, "[7]": {"biological_target": "Fuc(a1-2)Gal6S(b1-4)Glc6S", "in_short": "as §1"}, "[8]": {"biological_target": "Fuc(a1-2)[Gal(a1-3)]Gal(b1-3)GlcNAc(b1-2)Man(a1-3)[Fuc(a1-2)[Gal(a1-3)]Gal(b1-3)GlcNAc(b1-2)Man(a1-6)]Man(b1-4)GlcNAc(b1-4)GlcNAc", "in_short": "as §1"}, "[9]": {"biological_target": "Fuc(a1-2)[Gal(a1-3)]Gal(b1-4)GlcNAc(b1-2)Man(a1-3)[Fuc(a1-2)[Gal(a1-3)]Gal(b1-4)GlcNAc(b1-2)Man(a1-6)]Man(b1-4)GlcNAc(b1-4)[Fuc(a1-6)]GlcNAc", "in_short": "as §1"}, "[10]": {"biological_target": "Fuc(a1-2)[Gal(a1-3)]Gal(b1-4)[Fuc(a1-3)]Glc", "in_short": "as §1"}, "[11]": {"biological_target": "Fuc(a1-2)[Gal(a1-3)]Gal(b1-4)[Fuc(a1-3)]GlcNAc(b1-3)GalNAc", "in_short": "as §1"}, "[12]": {"biological_target": "Fuc(a1-2)[GalNAc(a1-3)]Gal", "in_short": "as §1"}, "Fuc(a1-3)GlcNAc": {"biological_target": "Fuc(a1-3)GlcNAc", "in_short": "as §1"}, "[13]": {"biological_target": "Fuc(a1-3)[Gal(b1-4)]GlcNAc(b1-4)Gal(b1-4)[Fuc(a1-3)]GlcNAc(b1-4)Gal(b1-4)[Fuc(a1-3)]GlcNAc", "in_short": "as §1"}, "[14]": {"biological_target": "Gal(a1-3)Gal(b1-4)GlcNAc(b1-3)GalNAc", "in_short": "as §1"}, "[15]": {"biological_target": "Gal(a1-3)Gal(b1-4)[Fuc(a1-3)]GlcNAc(b1-2)Man(a1-3)[Gal(a1-3)Gal(b1-4)[Fuc(a1-3)]GlcNAc(b1-2)Man(a1-6)]Man(b1-4)GlcNAc(b1-4)GlcNAc", "in_short": "as §1"}, "Gal(a1-6)Glc": {"biological_target": "Gal(a1-6)Glc", "in_short": "as §1"}, "Gal(b1-3)GalNAc": {"biological_target": "Gal(b1-3)GalNAc", "in_short": "as §1"}, "[16]": {"biological_target": "Gal(b1-3)GlcNAc(b1-3)Gal(b1-4)Glc", "in_short": "as §1"}, "[17]": {"biological_target": "Gal(b1-3)[Fuc(a1-4)]GlcNAc(b1-3)Gal(b1-4)[Fuc(a1-3)]GlcNAc", "in_short": "as §1"}, "[18]": {"biological_target": "Gal(b1-4)GlcNAc(b1-2)Man(a1-3)[Gal(b1-4)GlcNAc(b1-2)Man(a1-6)]Man(b1-4)GlcNAc(b1-4)[Fuc(a1-6)]GlcNAc", "in_short": "as §1"}, "[19]": {"biological_target": "Gal(b1-4)GlcNAc(b1-2)[Gal(b1-4)GlcNAc(b1-4)]Man(a1-3)[GlcNAc(b1-4)][Gal(b1-4)GlcNAc(b1-2)[Gal(b1-4)GlcNAc(b1-6)]Man(a1-6)]Man(b1-4)GlcNAc(b1-4)GlcNAc", "in_short": "as §1"}, "[20]": {"biological_target": "Gal(b1-4)GlcNAc(b1-2)[Gal(b1-4)GlcNAc(b1-6)]Man(a1-6)[Gal(b1-4)GlcNAc(b1-2)Man(a1-3)]Man(b1-4)GlcNAc(b1-4)GlcNAc", "in_short": "as §1"}, "[21]": {"biological_target": "Gal(b1-4)GlcNAc(b1-2)[Gal(b1-4)GlcNAc(b1-6)]Man(a1-6)[GlcNAc(b1-4)][Gal(b1-4)GlcNAc(b1-2)Man(a1-3)]Man(b1-4)GlcNAc(b1-4)GlcNAc", "in_short": "as §1"}, "[22]": {"biological_target": "Gal(b1-4)GlcNAc(b1-3)Gal(b1-3)GlcNAc", "in_short": "as §1"}, "[23]": {"biological_target": "Gal(b1-4)GlcNAc(b1-3)GalNAc", "in_short": "as §1"}, "Gal4S(b1-4)GlcNAc": {"biological_target": "Gal4S(b1-4)GlcNAc", "in_short": "as §1"}, "[24]": {"biological_target": "GalNAc(a1-3)GalNAc(b1-3)Gal(a1-4)Gal(b1-4)GlcNAc", "in_short": "as §1"}, "[25]": {"biological_target": "GalNAc(b1-3)Gal(a1-6)Gal(b1-4)Glc", "in_short": "as §1"}, "[26]": {"biological_target": "GlcNAc(a1-6)Gal(b1-4)GlcNAc", "in_short": "as §1"}, "Kdn(a2-3)Gal(b1-4)GlcNAc": {"biological_target": "Kdn(a2-3)Gal(b1-4)GlcNAc", "in_short": "as §1"}, "[27]": {"biological_target": "Neu5Ac(a2-3)Gal(b1-4)[Fuc(a1-3)]GlcNAc(b1-3)Gal", "in_short": "as §1"}, "[28]": {"biological_target": "Neu5Ac(a2-3)Gal(b1-4)[Fuc(a1-3)]GlcNAc(b1-3)Gal(b1-4)GlcNAc", "in_short": "as §1"}, "[29]": {"biological_target": "Neu5Ac(a2-6)Gal(b1-4)GlcNAc(b1-2)Man(a1-3)[Neu5Ac(a2-6)Gal(b1-4)GlcNAc(b1-2)Man(a1-6)]Man(b1-4)GlcNAc(b1-4)GlcNAc", "in_short": "as §1"}, "[30]": {"biological_target": "Neu5Gc(a2-6)Gal(b1-4)GlcNAc", "in_short": "as §1"}},
  "note": "Only a selection was taken, and the strongest signals are over-represented in it overall.",
  "data": [
    {"binder": "B1", "values": [
      {"measurement": "glycan array binding signal (z-score)", "setting": "Fuc(a1-2)Gal(b1-3)GalNAc", "value": 0.156},
      {"measurement": "glycan array binding signal (z-score)", "setting": "Fuc(a1-2)Gal(b1-4)Glc6S", "value": 4.43},
      {"measurement": "glycan array binding signal (z-score)", "setting": "Fuc(a1-2)Gal(b1-4)GlcNAc", "value": 5.39},
      {"measurement": "glycan array binding signal (z-score)", "setting": "[1]", "value": 5.17},
      {"measurement": "glycan array binding signal (z-score)", "setting": "[2]", "value": 5.68},
      {"measurement": "glycan array binding signal (z-score)", "setting": "[3]", "value": 5.57},
      {"measurement": "glycan array binding signal (z-score)", "setting": "[4]", "value": 5.71},
      {"measurement": "glycan array binding signal (z-score)", "setting": "[5]", "value": 5.42},
      {"measurement": "glycan array binding signal (z-score)", "setting": "[6]", "value": 0.928},
      {"measurement": "glycan array binding signal (z-score)", "setting": "[7]", "value": 4.37},
      {"measurement": "glycan array binding signal (z-score)", "setting": "[8]", "value": -0.292},
      {"measurement": "glycan array binding signal (z-score)", "setting": "[9]", "value": -0.257},
      {"measurement": "glycan array binding signal (z-score)", "setting": "[10]", "value": -0.019},
      {"measurement": "glycan array binding signal (z-score)", "setting": "[11]", "value": -0.294},
      {"measurement": "glycan array binding signal (z-score)", "setting": "[12]", "value": -0.2},
      {"measurement": "glycan array binding signal (z-score)", "setting": "Fuc(a1-3)GlcNAc", "value": 1.49},
      {"measurement": "glycan array binding signal (z-score)", "setting": "[13]", "value": -0.252},
      {"measurement": "glycan array binding signal (z-score)", "setting": "[14]", "value": -0.341},
      {"measurement": "glycan array binding signal (z-score)", "setting": "[15]", "value": -0.319},
      {"measurement": "glycan array binding signal (z-score)", "setting": "Gal(a1-6)Glc", "value": -0.347},
      {"measurement": "glycan array binding signal (z-score)", "setting": "Gal(b1-3)GalNAc", "value": -0.341},
      {"measurement": "glycan array binding signal (z-score)", "setting": "[16]", "value": -0.304},
      {"measurement": "glycan array binding signal (z-score)", "setting": "[17]", "value": 0.831},
      {"measurement": "glycan array binding signal (z-score)", "setting": "[18]", "value": -0.275},
      {"measurement": "glycan array binding signal (z-score)", "setting": "[19]", "value": -0.334},
      {"measurement": "glycan array binding signal (z-score)", "setting": "[20]", "value": -0.307},
      {"measurement": "glycan array binding signal (z-score)", "setting": "[21]", "value": -0.316},
      {"measurement": "glycan array binding signal (z-score)", "setting": "[22]", "value": -0.343},
      {"measurement": "glycan array binding signal (z-score)", "setting": "[23]", "value": -0.342},
      {"measurement": "glycan array binding signal (z-score)", "setting": "Gal4S(b1-4)GlcNAc", "value": -0.355},
      {"measurement": "glycan array binding signal (z-score)", "setting": "[24]", "value": -0.306},
      {"measurement": "glycan array binding signal (z-score)", "setting": "[25]", "value": -0.338},
      {"measurement": "glycan array binding signal (z-score)", "setting": "[26]", "value": -0.342},
      {"measurement": "glycan array binding signal (z-score)", "setting": "Kdn(a2-3)Gal(b1-4)GlcNAc", "value": -0.31},
      {"measurement": "glycan array binding signal (z-score)", "setting": "[27]", "value": -0.337},
      {"measurement": "glycan array binding signal (z-score)", "setting": "[28]", "value": -0.308},
      {"measurement": "glycan array binding signal (z-score)", "setting": "[29]", "value": -0.336},
      {"measurement": "glycan array binding signal (z-score)", "setting": "[30]", "value": -0.326}
    ]}
  ]
}
